# Measured values taken from paper PMC11062922 (Nature Chemical Biology, 2023).
# Where two headings read alike, the source gives them in different places.
# Legend:
# AGK = tested on: AGK; parameters: species or system human, MV4-11 + K-562 + COLO205 + SK-N-BE2 + OVCAR-8; settings: read-out: apparent Kd; compound concentrations:100 nM and 1000 nM (sheet 'Samples'); n = 1
# CDKL5 = tested on: CDKL5; parameters: species or system human, MV4-11 + K-562 + COLO205 + SK-N-BE2 + OVCAR-8; settings: read-out: apparent Kd; compound concentrations:100 nM and 1000 nM (sheet 'Samples'); n = 1
# CLK1 = tested on: CLK1; parameters: species or system human, MV4-11 + K-562 + COLO205 + SK-N-BE2 + OVCAR-8; settings: read-out: apparent Kd, n = 1
# CLK2 = tested on: CLK2; parameters: species or system human, MV4-11 + K-562 + COLO205 + SK-N-BE2 + OVCAR-8; settings: read-out: apparent Kd; compound concentrations:100 nM and 1000 nM (sheet 'Samples'); n = 1
# CLK4 = tested on: CLK4; parameters: species or system human, MV4-11 + K-562 + COLO205 + SK-N-BE2 + OVCAR-8; settings: read-out: apparent Kd, n = 1
# AIFM1 = tested on: AIFM1; parameters: species or system human, MV4-11 + K-562 + COLO205 + SK-N-BE2 + OVCAR-8; settings: read-out: apparent Kd; compound concentrations: 100 nM and 1000 nM (sheet 'Samples'), CATDS: 7.0265848272952805E-2; n = 1
# CSNK1G1 = tested on: CSNK1G1; parameters: species or system human, MV4-11 + K-562 + COLO205 + SK-N-BE2 + OVCAR-8; settings: read-out: apparent Kd; compound concentrations: 100 nM and 1000 nM (sheet 'Samples'), CATDS: 5.5121042551324002E-2; n = 1
# DAPK3 = tested on: DAPK3; parameters: species or system human, MV4-11 + K-562 + COLO205 + SK-N-BE2 + OVCAR-8; settings: read-out: apparent Kd; compound concentrations: 100 nM and 1000 nM (sheet 'Samples'), CATDS: 8.3155449206082505E-2; n = 1
# DCTPP1 = tested on: DCTPP1; parameters: species or system human, MV4-11 + K-562 + COLO205 + SK-N-BE2 + OVCAR-8; settings: read-out: apparent Kd; compound concentrations: 100 nM and 1000 nM (sheet 'Samples'), CATDS: 5.7600915047594299E-2; n = 1
# FN3KRP = tested on: FN3KRP; parameters: species or system human, MV4-11 + K-562 + COLO205 + SK-N-BE2 + OVCAR-8; settings: read-out: apparent Kd; compound concentrations: 100 nM and 1000 nM (sheet 'Samples'), CATDS: 6.5569795708597098E-2; n = 1
# FN3K = tested on: FN3K; parameters: species or system human, MV4-11 + K-562 + COLO205 + SK-N-BE2 + OVCAR-8; settings: read-out: apparent Kd; compound concentrations: 100 nM and 1000 nM (sheet 'Samples'), CATDS: 6.57741887652563E-2; n = 1
# MAPK3 = tested on: MAPK3; parameters: species or system human, MV4-11 + K-562 + COLO205 + SK-N-BE2 + OVCAR-8; settings: read-out: apparent Kd; compound concentrations: 100 nM and 1000 nM (sheet 'Samples'), CATDS: 8.8800747421998102E-2; n = 1
# NEK2 = tested on: NEK2; parameters: species or system human, MV4-11 + K-562 + COLO205 + SK-N-BE2 + OVCAR-8; settings: read-out: apparent Kd; compound concentrations: 100 nM and 1000 nM (sheet 'Samples'), CATDS: 7.0168858397625197E-2; n = 1
# PBK = tested on: PBK; parameters: species or system human, MV4-11 + K-562 + COLO205 + SK-N-BE2 + OVCAR-8; settings: read-out: apparent Kd; compound concentrations: 100 nM and 1000 nM (sheet 'Samples'), CATDS: 7.2795732103844296E-2; n = 1
# Q6ZSR9 = Q6ZSR9 (human, UniProt Q6ZSR9); parameters: species or system MV4-11 + K-562 + COLO205 + SK-N-BE2 + OVCAR-8; settings: read-out: apparent Kd; compound concentrations: 100 nM and 1000 nM (sheet 'Samples'), CATDS: 6.3978551473772294E-2; n = 1
# RABL3 = tested on: RABL3; parameters: species or system human, MV4-11 + K-562 + COLO205 + SK-N-BE2 + OVCAR-8; settings: read-out: apparent Kd; compound concentrations: 100 nM and 1000 nM (sheet 'Samples'), CATDS: 7.0827671495760899E-2; n = 1
# TESK1 = tested on: TESK1; parameters: species or system human, MV4-11 + K-562 + COLO205 + SK-N-BE2 + OVCAR-8; settings: read-out: apparent Kd; compound concentrations: 100 nM and 1000 nM (sheet 'Samples'), CATDS: 6.7543584282145103E-2; n = 1
# AKT3 = tested on: AKT3; parameters: species or system human, MV4-11 + K-562 + COLO205 + SK-N-BE2 + OVCAR-8; settings: read-out: apparent Kd; compound concentrations:100 nM and 1000 nM (sheet 'Samples'); n = 1
# GSK3A = tested on: GSK3A; parameters: species or system human, MV4-11 + K-562 + COLO205 + SK-N-BE2 + OVCAR-8; settings: read-out: apparent Kd; compound concentrations:100 nM and 1000 nM (sheet 'Samples'); n = 1
# GSK3B = tested on: GSK3B; parameters: species or system human, MV4-11 + K-562 + COLO205 + SK-N-BE2 + OVCAR-8; settings: read-out: apparent Kd; compound concentrations:100 nM and 1000 nM (sheet 'Samples'); n = 1
# MAP2K2 = tested on: MAP2K2; parameters: species or system human, MV4-11 + K-562 + COLO205 + SK-N-BE2 + OVCAR-8; settings: read-out: apparent Kd; compound concentrations:100 nM and 1000 nM (sheet 'Samples'); n = 1
# SKIV2L2 = tested on: SKIV2L2; parameters: species or system human, MV4-11 + K-562 + COLO205 + SK-N-BE2 + OVCAR-8; settings: read-out: apparent Kd; compound concentrations:100 nM and 1000 nM (sheet 'Samples'); n = 1
# [1] = compound concentrations:100 nM and 1000 nM (sheet 'Samples')
# Sequence of Q6ZSR9 (Q6ZSR9 whole entry, looked up): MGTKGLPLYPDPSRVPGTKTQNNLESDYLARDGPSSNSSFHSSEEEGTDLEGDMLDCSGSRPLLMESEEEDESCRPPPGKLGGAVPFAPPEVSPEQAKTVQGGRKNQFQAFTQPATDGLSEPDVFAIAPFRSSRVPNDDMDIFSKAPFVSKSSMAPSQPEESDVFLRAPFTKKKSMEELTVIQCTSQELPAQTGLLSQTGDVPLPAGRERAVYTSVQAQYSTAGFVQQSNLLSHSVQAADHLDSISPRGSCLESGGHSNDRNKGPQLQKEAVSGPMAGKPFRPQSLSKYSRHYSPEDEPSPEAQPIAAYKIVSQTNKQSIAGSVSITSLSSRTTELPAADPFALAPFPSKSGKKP
smiles,measurement,setting,value
COc1ccc2c(-c3ccnc(Nc4cccc(OC(F)(F)F)c4)n3)cnn2n1 [GW810372X],potency estimated from few doses,AGK,2270 nM
same,potency estimated from few doses,CDKL5,1850 nM
same,potency estimated from few doses,CLK1; [1],82.4 nM
same,potency estimated from few doses,CLK2,20.2 nM
same,potency estimated from few doses,CLK4; [1],120 nM
O=C1N=C(NCCc2ccc(F)cc2)S/C1=C\c1ccc2ncccc2c1 [RO4508340-000],potency estimated from few doses,AIFM1,1310 nM
same,potency estimated from few doses,"CLK1; compound concentrations: 100 nM and 1000 nM (sheet 'Samples'), CATDS: 0.104887627590219",643 nM
same,potency estimated from few doses,"CLK4; compound concentrations: 100 nM and 1000 nM (sheet 'Samples'), CATDS: 9.5715512322220406E-2",744 nM
same,potency estimated from few doses,CSNK1G1,2380 nM
same,potency estimated from few doses,DAPK3,948 nM
same,potency estimated from few doses,DCTPP1,2100 nM
same,potency estimated from few doses,FN3KRP,1530 nM
same,potency estimated from few doses,FN3K,1520 nM
same,potency estimated from few doses,MAPK3,844 nM
same,potency estimated from few doses,NEK2,1320 nM
same,potency estimated from few doses,PBK,1220 nM
same,potency estimated from few doses,Q6ZSR9,1620 nM
same,potency estimated from few doses,RABL3,1290 nM
same,potency estimated from few doses,TESK1,1430 nM
O=C1NC(=O)C(c2ccc(Cl)cc2)=C1Nc1ccc(Cl)c(C(=O)O)c1 [SB-360741],potency estimated from few doses,AKT3,1530 nM
same,potency estimated from few doses,GSK3A,601 nM
same,potency estimated from few doses,GSK3B,1310 nM
same,potency estimated from few doses,MAP2K2,140 nM
same,potency estimated from few doses,SKIV2L2,1360 nM
